Experimental findings from PubChem BioAssay (Tox21) are described below.

Each structure is given as a SMILES string. Results filed as inconclusive are left out. The source made the active and inactive calls. Unless noted, calls follow the shape of the dose curve; as a rule, active = well fitted curve in the direction sought with a large enough effect in the repeat runs; inconclusive = weak or mixed curves; inactive = no such curve, though single readings can be large; an effect the other way counts as inactive or inconclusive.

Experiment [1] can be described thus: qHTS assay to identify small molecule agonists of the vitamin D receptor (VDR) signaling pathway - cell viability counter screen (AID 743224). Also: nearly all actives have a fitted effect of over 50% in size. The essentials: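 Cells: VDR-bla, 2,000/well, settled 4 h. Treatment: compounds in DMSO, 16 h, 37C/5% CO2. Readout: CellTiter-Glo luminescence after 30 min RT.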
A general note: In qHTS, concentration-response curves come from the screen itself.

A short description of experiment [2]: qHTS assay to identify small molecule antagonists of the vitamin D receptor (VDR) signaling pathway - cell viability counter screen (AID 743225). Also: nearly all actives have a fitted effect of over 50% in size. The essentials:
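Compounds were pinned onto VDR-bla HEK 293T cells together with 1-alpha,25-dihydroxyvitamin D3 at 3 nM final. After 16 h at 37C and 5% CO2 plus the reporter readout, cell viability was measured by CellTiter-Glo luminescence (30 min, room temperature).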

The nature of experiment [3]: qHTS assay to identify small molecule agonists of the NFkB signaling pathway (AID 1159509; active = well fitted curve in the direction sought with a large enough effect in the signal ratio in the repeat runs, not every such curve was filed as active; the % refers to the signal ratio). The essentials:
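Readout: FRET fluorescence, 405 nm excitation, 460/530 nm emission; beta-lactamase expression disrupts FRET. Cells: ME-180 stably carrying NF-kB-driven bla reporter. Compound exposure 5 hr, 37 C, 5% CO2.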

A short description of experiment [4]: qHTS assay to identify small molecule agonists of the NFkB signaling pathway - cell viability counter screen (AID 1159515; calls by dose curve; also: nearly all actives have a fitted effect of over 55% in size). The essentials: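 Cells are seeded (2,000 NFkB-bla ME-180 per well), rested overnight, and dosed with DMSO-dissolved compounds for 5 hr at 37 C. Viability is then read by CellTiter-Glo luminescence after 30 min at room temperature.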
A short description of experiment [5]: qHTS assay to identify small molecule agonists of the endoplasmic reticulum stress response signaling pathway - cell viability counter screen (AID 1159517; calls by dose curve;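 also: HeLa cells carrying an ER stress response element beta-lactamase reporter; nearly all actives have a fitted effect of over 50% in size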). The essentials: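 Steps: seed 1,500 ESRE-bla HeLa cells per well; incubate overnight at 37 C, 5% CO2; add compounds in DMSO for 5 hr; run FRET substrate 2 hr RT; add CellTiter-Glo, wait 30 min, read luminescence.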

Experiment [6] is described as follows: qHTS assay to identify small molecule antagonists of the retinoid-related orphan receptor gamma (ROR-gamma) signaling pathway - cell viability counter screen (AID 1159520). Also: nearly all actives have a fitted effect of over 50% in size. The essentials: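 Tet-on ROR gamma CHO cells were given compounds for 2 hr, then doxycycline hyclate at 1 uM final, and incubated 16 hr at 37 C. Viability was measured as ATP content by CellTiter-Glo luminescence.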

In experiment [7] the target is Nuclear receptor ROR-gamma (Homo sapiens) (UniProt P51449). Description: qHTS assay to identify small molecule antagonists of the retinoid-related orphan receptor gamma (ROR-gamma) signaling pathway (AID 1159521). In short, it runs like this: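 Test compounds were applied to Tet-on RORγ CHO cells 2 h ahead of doxycycline hyclate (1 uM final). Luciferase reporter activity was quantified by luminescence after 16 h at 37 C and 5% CO2.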

The nature of experiment [8]: qHTS assay to identify small molecule agonists of the AP-1 signaling pathway (AID 1159526; calls by dose curve).
For experiment [9], the target named is Retinoic acid receptor RXR-alpha (Homo sapiens) (UniProt P19793). The experiment can be described thus: qHTS assay to identify small molecule agonists of the RXR signaling pathway (AID 1159527; calls by dose curve; also: nearly all actives have a fitted effect of over 35% in size; also: potency is read from the fitted curve at half-maximal effect). The essentials: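 Using 9-cis retinoic acid as the reference agonist, chemicals were tested in HEK 293T cells […] for 16 hr; substrate loading lasted 2 hr at room temperature.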
Chain of Retinoic acid receptor RXR-alpha (Homo sapiens) (P19793 whole entry, looked up): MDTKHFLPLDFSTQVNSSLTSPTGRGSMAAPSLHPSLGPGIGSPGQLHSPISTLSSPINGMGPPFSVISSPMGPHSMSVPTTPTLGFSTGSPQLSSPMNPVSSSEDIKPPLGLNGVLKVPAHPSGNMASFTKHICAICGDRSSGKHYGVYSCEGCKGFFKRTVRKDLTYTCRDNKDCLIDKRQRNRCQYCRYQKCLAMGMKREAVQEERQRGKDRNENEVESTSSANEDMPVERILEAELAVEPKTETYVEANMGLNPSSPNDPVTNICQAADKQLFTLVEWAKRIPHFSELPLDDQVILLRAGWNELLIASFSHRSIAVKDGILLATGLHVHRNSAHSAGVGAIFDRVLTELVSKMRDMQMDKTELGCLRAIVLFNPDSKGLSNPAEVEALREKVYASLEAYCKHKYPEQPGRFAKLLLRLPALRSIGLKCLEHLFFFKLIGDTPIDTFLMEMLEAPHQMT

Experiment [10] in a line: qHTS assay to identify small molecule agonists of the RXR signaling pathway - cell viability counter screen (AID 1159529). Also: nearly all actives have a fitted effect of over 50% in size. Also: potency is read from the fitted curve at half-maximal effect. The essentials: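 Compounds dissolved in DMSO were pinned onto HEK 293T cells carrying a beta-lactamase reporter under RXR-alpha control and incubated 16 hr. Cytotoxicity was then quantified by CellTiter-Glo luminescence.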
The nature of experiment [11]: qHTS assay to identify small molecule antagonists of the retinoid acid receptor (RAR) signaling pathway - cell viability counter screen (AID 1159551). Also: nearly all actives have a fitted effect of over 35% in size. In short, it runs like this: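 Cells (C3RL4) are plated, incubated overnight, dosed with compound in DMSO, then given retinol at 1 uM final. After 6 h at 37 C, CellTiter-Glo is added and luminescence read following 30 min at room temperature.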

Experiment [12] in a line: qHTS assay to identify small molecule antagonists of the retinoic acid receptor (RAR) signaling pathway (AID 1159552; also: nearly all actives have a fitted effect of over 50% in size). The essentials:
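Test chemicals and DMSO controls were pin-transferred onto C3RL4 cells a day after seeding; retinol (1 uM final) followed at once. Luminescent reporter output was quantified after 6 hr of co-incubation and 30 min with detection reagent.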

Experiment [13] is described as follows: qHTS assay to identify small molecule agonists of the retinoic acid receptor (RAR) signaling pathway (AID 1159553). Also: potency is read from the fitted curve at half-maximal effect. Particulars: C3RL4 RARE luciferase reporter, agonist, 6 h; activation: at 73.3 µM (top of the series). The essentials:
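Seed C3RL4 reporter cells at 1,000 per well and incubate overnight at 37 C. Add compounds in DMSO, incubate 6 hr. Add luciferase reagent, wait 30 min at room temperature, read luminescence.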

Experiment [14] is described as follows: qHTS assay to identify small molecule agonists of the AP-1 signaling pathway - cell viability counter screen (AID 1159525; calls by dose curve; also: nearly all actives have a fitted effect of over 55% in size). The essentials:
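Same-well cytotoxicity counter screen of the Tox21 10K library in ME-180 cells. The readout is ATP-dependent luminescence after 5 h compound treatment. Data are normalised to DMSO and tetra n-octyl ammonium bromide controls.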

On to `Nc1cccc2c1CN(C1CCC(=O)NC1=O)C2=O` (stereo not given), for which the Potency entry in experiment [1], in experiment [2], in experiment [3], in experiment [4], in experiment [5] and in experiment [6] was “inactive” each time. The Potency entry in experiment [7], in experiment [8], in experiment [9], in [10], in [11] and in experiment [12] was “inactive” throughout. For the same molecule, the Potency result in [13] is “inactive”.
With `CC1=Nc2ccc3ccccc3c2C1(C)C`, the Potency entry in experiment [1], in experiment [2], in experiment [3], in [4], in experiment [5] and in experiment [6] was “inactive” each time. In addition, the Potency result in [14], in experiment [10], in experiment [11] and in experiment [12] was “inactive” throughout.
Regarding `O=C1c2ccccc2C(=O)C1c1nc2ccccc2c(Br)c1O`, the Potency entry in [1], in [3], in [4], in experiment [5], in experiment [6] and in experiment [7] was “inactive” throughout. Also, the Potency result in experiment [14], in experiment [9], in experiment [10], in [11] and in [12] was “inactive” in each case. For the same molecule, in experiment [13], the Potency is 24.3 µM (active).
As to `C=C1c2cccc(O)c2C(O)=C2C(=O)[C@]3(O)C(O)=C(C(N)=O)C(=O)[C@@H](N(C)C)[C@@H]3[C@@H](O)[C@H]12`, the Potency entry in experiment [1], in experiment [2], in [3], in experiment [4], in experiment [5] and in experiment [6] was “inactive” each time. Also, the Potency entry in experiment [14], in experiment [8], in experiment [9], in experiment [10], in experiment [11] and in experiment [12] was “inactive” throughout. In [13], the Potency entry is “inactive”.
As to `CCOc1ccccc1O[C@H](c1ccccc1)[C@H]1CNCCO1`, the Potency result in [1], in experiment [2], in experiment [3], in [4], in [5] and in [6] was “inactive” throughout. The Potency entry in experiment [14], in [9], in experiment [10] and in experiment [11] was “inactive” each time.
On to `Cc1cscn1`, for which the Potency result in experiment [1], in experiment [2], in experiment [3], in experiment [4], in experiment [5] and in [6] was “inactive” throughout. Besides, the Potency entry in experiment [14], in experiment [8], in experiment [10] and in experiment [11] was “inactive” throughout.
In the case of `CCCCCC[C@@H](O)C/C=C\CCCCCCCC(=O)O`, the Potency entry in experiment [1], in experiment [3], in [4], in [5], in experiment [6] and in experiment [14] was “inactive” in each case. Further, in [11], the Potency entry is “inactive”. In addition, the Potency in [9] was 49 µM (active); in experiment [10] it was 38.9 µM (active).
`CC1CC(C)C(=O)C1=O` (stereo not given): the Potency entry in experiment [1], in experiment [2], in [3], in [4], in experiment [5] and in [6] was “inactive” in each case. The Potency result in [14], in [8], in [10] and in experiment [11] was “inactive” in each case.
With `NNC(=O)CP(=O)(c1ccccc1)c1ccccc1`, the Potency result in experiment [1], in experiment [2], in experiment [3], in experiment [4], in experiment [5] and in experiment [6] was “inactive” each time. For the same molecule, the Potency result in experiment [14], in [8], in experiment [9], in experiment [10], in experiment [11] and in [12] was “inactive” each time. The Potency result in [13] was “inactive”.
